The campaign covered roughly 69,000 compounds. About 8,600 (12%) showed an effect of 50% or more. For the sample, strong results were picked, then their nearest neighbours and some compounds at random.
Tested on: Plasmodium berghei
Assay: Screen against P. berghei liver stage (PbLuc), transformed with Luciferase, at 10uM
Type: functional, HepG2
Details: tested at 10 uM

Row | Compound | INHIBITION
1 | CC(C)c1nc(CN(C)Cc2ncccc2C(=O)O)cs1 | 15.7%
2 | CC1CCN(C(=O)c2cn(-c3ccc(C(F)(F)F)cn3)nn2)CC1 | 2.55%
3 | N#Cc1cccc(C(=O)N2C[C@@H]3CC[C@H]2CN(C(=O)C2CCC2)C3)c1 | 28.5%
4 | CNC(=O)CN1CCC(NC(=O)N(C)Cc2c(C)noc2C)CC1 | 34.25%
5 | O=C1NC2(CCN(CCc3ccccc3)CC2)CC1c1ccccc1 (stereo not drawn) | 52.6%
6 | Cc1nc(CN(C)C2CCN(Cc3cnc(C)s3)C2)no1 (stereo not drawn) | -29.8%
7 | CC(C)(C)n1ncc(NCC(O)c2ccc(F)c(F)c2)c(Cl)c1=O (stereo not drawn) | 84.5%
8 | O=C(NC1CC1)[C@H]1C[C@H]2OCC[C@H]2N(Cc2cccc3ccccc23)C1 | 11.4%
9 | CNC(=O)c1ccc(C2CN(C(=O)c3coc(C)n3)CCO2)nc1 (stereo not drawn) | -24.1%
10 | Cc1nc(CCNC(C)c2ccc3c(c2)OCCCO3)cs1 (stereo not drawn) | 10%
11 | COCCN1C[C@@H]2[C@@H](OC)CCN(S(=O)(=O)c3cccnc3)[C@@H]2C1 | 31.1%
12 | COc1cccc(CNC(C)C)c1OCc1ccc(C)cc1 | 5.46%
13 | COCC1CN(Cc2ccc(OC)cc2)S(=O)(=O)c2cnccc2O1 (stereo not drawn) | 13.9%
14 | O=C1COc2ccc(C(=O)N3CCCC(n4ccnc4)C3)cc2N1 (stereo not drawn) | -12.2%
15 | COC(=O)NCC(=O)N1CCC(c2cc3ccccc3[nH]2)CC1 | 62.9%
16 | O=C(NCc1ccccc1Cn1cncn1)C1CCC1 | 11.4%
17 | O=C(CCC1CCCN(C(=O)CCc2ccc(F)c(F)c2)C1)NC1CC1 (stereo not drawn) | 75.4%
18 | Cc1occc1C(=O)N1C[C@@H]2OCCN(c3ncccn3)[C@@H]2C1 | 11.5%
19 | Cn1cccc1C(=O)N1CCc2ncnc(N3CCCC3)c2CC1 | 48.9%
20 | CC1CCCCN1c1nc2c(c(=O)[nH]1)CCN(Cc1ccccn1)C2 (stereo not drawn) | 36.7%
21 | Nc1nnc(CCNc2ncnc3c2CCN(C(=O)C2CC2)C3)s1 | -10.2%
22 | Cc1ccccc1-n1cc(CNC(=O)CC2C(=O)NCCN2C)cn1 (stereo not drawn) | 4.68%
23 | COc1cc(CNC2CCCN(c3ncccn3)C2)cc2c1OCO2 (stereo not drawn) | -34.8%

Row | Compound | INHIBITION
24 | N#Cc1cn(C2CC2)c(=O)n(CC(O)c2ccc(Cl)cc2)c1=O (stereo not drawn) | 9.1%
25 | COCc1ncc(-c2nccn2CCn2cnnc2)cn1 | -0.614%
26 | CN(Cc1ccco1)Cc1cncc2c1CCN(c1ncccn1)C2 | 37%
27 | CCOC(=O)N[C@H]1C[C@@H](C(=O)NCCc2cccc(Cl)c2)N(C)C1 | 55%
28 | CC(=O)Nc1ccc(Oc2cc(C)nc(C3CCCNC3)c2)cc1 (stereo not drawn) | 14.355%
29 | CCn1c(C)nnc1CN(C)C1CCN(Cc2nnc(C3CC3)o2)C1 (stereo not drawn) | 36.1%
30 | c1cc(CN2C[C@@H]3OCCN(CC4CCCO4)[C@@H]3C2)ccn1 (stereo partly drawn) | -1.55%
31 | COc1cc(N2CC[C@@H]3O[C@@H](c4ccnc(C)n4)C[C@H]3C2)ncn1 | 45.8%
32 | Cc1n[nH]c(C)c1NC(=O)CCc1cccc(C2CCCN(C)C2)n1 (stereo not drawn) | 29.3%
33 | CNC(=O)COc1ccc(CNc2cncc(-n3cccn3)n2)cc1 | 23.4%
34 | CCc1nc(C2CCCN2C(=O)CCc2c(C)noc2Cl)no1 (stereo not drawn) | 1.78%
35 | Cc1nc(C)c(C(=O)N2CCCc3c(F)cccc32)o1 | 35.2%
36 | c1cncc(CNc2ccc3nc(C4CCNCC4)nn3c2)c1 | 29.4%
37 | N#CCSCCCN1CCCN(C(=O)c2ccccc2)CC1 | 50.1%
38 | COC1COC2(CCN(S(=O)(=O)c3ccc(F)cc3)CC2)C1 (stereo not drawn) | 32.1%
39 | Cc1nc2[nH]cnc(NCCCN3CCOCC3)c-2n1 | 5.03%
40 | Cc1ccc(C(=O)N2C[C@@H]3CN(c4ncccn4)C[C@@H]3C2)cc1 | -13.7%
41 | O=C(CCO)N1C[C@H]2CN(c3ccccc3)C(=O)[C@H]2C1 | -73.8%
42 | CN(C)C(=O)[C@H]1C[C@H]2OCC[C@H]2N(Cc2ccc(F)cc2)C1 | 53.2%
43 | COCCNC(=O)c1ccc2c(=O)n3c(nc2c1)CCN(C)CC3 | -48.5%
44 | Fc1cccc2ncnc(NCC3(N4CCOCC4)CCSC3)c12 (stereo not drawn) | 91.1%
45 | CCc1nc2c(c(NC3CCC3)n1)CCN(C(=O)CO)CC2 | 53.2%
46 | O=C1NCCN1C1CCN(Cc2coc(-c3ccc(F)cc3)n2)CC1 | 52.5%

Row | Compound | INHIBITION
47 | COCCN1CCC2(CC1)CC1(CCN(S(C)(=O)=O)CC1)N(C)C2=O | 40.8%
48 | CCc1nnc(Nc2cccc(C3CCN(C(=O)CNC)CC3)n2)s1 | -17.7%
49 | Cn1ccc2c(NC(=O)Cn3ncc4c(c3=O)CCCC4)cccc21 | 74.1%
50 | CC(C)NC(=O)NC(C)c1nc(-c2ccccc2)cs1 (stereo not drawn) | 15.7%
51 | Cc1ccc(CNCc2cccc3cccnc23)c(OC2CCOC2)c1 (stereo not drawn) | -62.1%
52 | Cc1cccc2c1OCCCC2NCc1nnc2n1CCCCC2 (stereo not drawn) | 86.8%
53 | CCN1CCCC(C)(C(=O)NCc2nnnn2-c2ccccc2)C1 (stereo not drawn) | -1.7%
54 | Cc1nc(Cc2ccc(F)cc2)cc(C2COCCN2)n1 (stereo not drawn) | 35.305%
55 | CN1CCC(Oc2ccc(NC(=O)c3cccc(Cl)c3)cc2)CC1 | 65.1%
56 | Cc1ccc(S(=O)(=O)N2CCC3(CC(C(=O)NC4CCC4)=NO3)C2)cc1 (stereo not drawn) | 5.67%
57 | Cc1cncc(CN2CC[C@@](O)(CNC(=O)c3c[nH]cn3)[C@H](O)C2)c1 | 32.7%
58 | Cc1ccc(N2CCCc3sc(C(=O)NCCC#N)nc32)nn1 | 35.8%
59 | Cc1cc(C)n(C2CCCN(C(=O)Cc3cn4ccsc4n3)C2)n1 (stereo not drawn) | -15.52%
60 | CCc1ncnc2c1CCN(Cc1ccc(OC)cc1)CC2 | 26.7%
61 | COc1ccc(CN2C[C@@H]3OCCN(c4ncccn4)[C@@H]3C2)cc1 | 32.4%
62 | CCc1ccccc1NC(=O)c1cccc(N(C)S(C)(=O)=O)c1C | -15.3%
63 | c1cnnc(N[C@@H]2CC[C@@H]3CN(Cc4ccc5cc[nH]c5c4)C[C@@H]32)c1 | -4.68%
64 | Cc1oc(C)c(C(=O)NCc2ccccc2CN(C)C)c1C | 25.55%
65 | Cc1nn(C)c(C)c1CCC(=O)N1CCCC(n2cncn2)C1 (stereo not drawn) | 27.6%
66 | CN(C)C[C@H]1C[C@@H]2CN(C(=O)c3ccno3)C[C@@H]2O1 | 34.9%
67 | CS(=O)(=O)NCC1CCCCN1C(=O)Nc1cccnc1N1CCCC1 (stereo not drawn) | 34.7%
68 | CCc1cc(N2CCC(n3cc(C(=O)NC4CC4)nn3)CC2)ncn1 | 89.3%
